Measured values as given in PubChem BioAssay.
The source made the active and inactive calls. Unless noted, how the calls were made is not given here.

What was measured:
[1] = A549 cell viability effects, profiling panel, calcein-AM fluorescence, 48 h, basal (AID 1162); conditions: higher = more signal; further: test concentration not given here
[2] = adipocyte viability effects, profiling panel, cell-based, 3T3-L1 adipocytes, calcein-AM fluorescence, 48 h, basal (AID 1163); conditions: 3T3-L1 adipocytes viability, higher = more signal; further: test concentration not given here
[3] = HepG2 cell viability effects, profiling panel, calcein-AM fluorescence, 48 h, basal (AID 1164); conditions: higher = more signal; further: test concentration not given here
[4] = MM1S cell viability effects, profiling panel, calcein-AM fluorescence, 48 h, basal (AID 1165); conditions: higher = more signal;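 further: viability of MM1S multiple myeloma cells under basal unstimulated conditions; test concentration not given here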
[5] = basal RPMI8226 viability, no added stimulus, profiling panel, cell-based, calcein-AM fluorescence, 48 h, PK04 Diversity Set (AID 1166); conditions: RPMI8226 myeloma viability, higher = more signal;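 further: cells grown under basal conditions without added stimulus; test concentration not given here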
[6] = basal HepG2 mitochondrial membrane potential changes, profiling panel, cell-based, JC-1 fluorescence, 24 h, 100 nL compound (AID 1167); conditions: higher = more signal; further: test concentration not given here
[7] = basal 3T3-L1 adipocyte mitochondrial potential changes, profiling panel, cell-based, JC-1 fluorescence, 3T3-L1 adipocytes, 24 h, 100 nL compound (AID 1168); conditions: JC-1 mitochondrial fluorescence, higher = more signal, called active from +8 up or from −8 down; further: test concentration not given here
[8] = basal RPMI8226 mitochondrial membrane potential changes, profiling panel, cell-based, JC-1 fluorescence, 24 h, 100 nL compound (AID 1169); conditions: RPMI8226 myeloma, JC-1 mitochondrial potential fluorescence, higher = more signal; further: test concentration not given here
[9] = basal MM1S mitochondrial membrane potential changes, profiling panel, cell-based, JC-1 fluorescence, 24 h, 100 nL compound (AID 1170); conditions: higher = more signal; further: test concentration not given here
[10] = A549 lung cancer cell viability effects, profiling panel, resazurin fluorescence, 24 h, PK04 Diversity Set (AID 1171); conditions: higher = more signal, called active from +8 up or from −8 down; further: test concentration not given here
[11] = HepG2 liver cancer cell viability effects, profiling panel, resazurin fluorescence, 24 h, PK04 Diversity Set (AID 1172); conditions: higher = more signal; further: test concentration not given here
[12] = basal S. cerevisiae growth modulation, no modifier, primary screen, OD600, strain BY4716, 24 h, basal condition (AID 1173); conditions: OD600, 24 h, higher = more signal, called active from +8 up or from −8 down
[13] = MM1S myeloma cell viability, profiling panel, resazurin fluorescence, basal, 24 h, PK04 Diversity Set (AID 1174); conditions: higher = more signal, called active from +8 up or from −8 down;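 further: MM1S multiple myeloma cell line; test concentration not given here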
[14] = molecular target: Dihydroorotate dehydrogenase (quinone), mitochondrial (Plasmodium falciparum (isolate 3D7)) (UniProt Q08210); assay: PfDHODH enzyme inhibitors, primary screen, biochemical, C-terminal His tag, absorbance 600 nm (AID 1175); conditions: DCIP absorbance 600 nm, higher = more signal, called active from +8 up or from −8 down;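 further: recombinant parasite enzyme with a five histidine tag at its C terminus; test concentration not given here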
[15] = P. aeruginosa biofilm formation inhibitors, primary screen, strain PAO1, LB-PBS medium, absorbance 600 nm (AID 1176); further: test concentration not given here; conditions: P. aeruginosa PAO1 growth/biofilm, A600, 12 h; higher = more signal
[16] = S. cerevisiae RM11-1a growth modifiers, primary screen, strain RM11-1a, OD600, basal, 24 h (AID 1177); conditions: OD600, 24 h, higher = more signal, called active from +8 up or from −8 down;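 further: cultures grown under basal conditions with no added stressor; test concentration not given here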
[17] = E. coli acrAB mutant growth effects, primary screen, E. coli filamentation inducers, strain DRC39, OD650, 24 h (AID 1178); conditions: higher = more signal, called active from +8 up or from −8 down;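 further: growth measured as culture turbidity by optical density at 650 nm; test concentration not given here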
[18] = E. coli acrAB mutant growth effects, primary screen, E. coli filamentation inducers, strain DRC39, OD650, 48 h (AID 1179);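 further: screen aims at cell division blockers that make cells filament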; conditions: E. coli DRC39 delta-acrAB growth, higher = more signal, called active from +8 up or from −8 down
[19] = RPMI8226 myeloma cell viability, profiling panel, resazurin fluorescence, basal, 24 h, PK04 Diversity Set (AID 1180); conditions: higher = more signal;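 further: RPMI8826 multiple myeloma cell line at 5000 cells per well; test concentration not given here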
[20] = molecular target: E3 ubiquitin-protein ligase XIAP (Homo sapiens) (UniProt P98170); assay: XIAP binders, primary screen, biophysical, small-molecule microarray, fluorescence 635 nm (AID 1181); conditions: small-molecule microarray binding, higher = more signal;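 further: score merges 667 nm emission and signal to noise over triplicate slides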
E3 ubiquitin-protein ligase XIAP (Homo sapiens), sequence (P98170 whole entry, looked up): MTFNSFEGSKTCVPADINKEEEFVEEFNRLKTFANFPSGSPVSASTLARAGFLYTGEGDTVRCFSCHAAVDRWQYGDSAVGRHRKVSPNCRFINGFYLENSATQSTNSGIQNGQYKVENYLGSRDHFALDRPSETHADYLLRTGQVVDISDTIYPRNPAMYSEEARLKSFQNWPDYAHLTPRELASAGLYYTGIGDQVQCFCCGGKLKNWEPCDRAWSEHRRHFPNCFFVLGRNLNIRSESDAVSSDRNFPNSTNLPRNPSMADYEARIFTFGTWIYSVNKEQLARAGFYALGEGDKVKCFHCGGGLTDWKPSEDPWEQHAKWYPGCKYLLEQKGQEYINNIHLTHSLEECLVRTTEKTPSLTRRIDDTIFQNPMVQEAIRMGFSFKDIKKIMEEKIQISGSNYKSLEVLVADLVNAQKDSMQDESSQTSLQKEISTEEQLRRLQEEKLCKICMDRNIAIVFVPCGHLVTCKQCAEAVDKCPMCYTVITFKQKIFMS

Dihydroorotate dehydrogenase (quinone), mitochondrial (Plasmodium falciparum (isolate 3D7)), sequence (Q08210 whole entry, looked up): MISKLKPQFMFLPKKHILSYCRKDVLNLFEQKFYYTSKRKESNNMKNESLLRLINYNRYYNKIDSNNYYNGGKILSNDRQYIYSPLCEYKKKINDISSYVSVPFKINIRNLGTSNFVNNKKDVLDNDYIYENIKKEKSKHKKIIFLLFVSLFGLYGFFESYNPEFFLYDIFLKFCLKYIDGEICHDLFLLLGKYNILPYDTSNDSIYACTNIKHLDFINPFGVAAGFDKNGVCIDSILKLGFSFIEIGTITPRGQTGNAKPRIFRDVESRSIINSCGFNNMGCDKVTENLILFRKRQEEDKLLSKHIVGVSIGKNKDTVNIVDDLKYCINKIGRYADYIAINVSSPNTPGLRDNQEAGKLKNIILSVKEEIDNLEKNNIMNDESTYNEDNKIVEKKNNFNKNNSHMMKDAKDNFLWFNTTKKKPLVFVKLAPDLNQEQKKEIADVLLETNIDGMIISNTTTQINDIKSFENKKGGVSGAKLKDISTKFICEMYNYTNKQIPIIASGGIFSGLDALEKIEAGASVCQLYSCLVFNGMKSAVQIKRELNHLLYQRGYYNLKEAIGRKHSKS

SMILES | z-score [1] | z-score [2] | z-score [3] | z-score [4] | z-score [5] | z-score [6] | z-score [7] | z-score [8] | z-score [9] | z-score [10] | z-score [11] | z-score [12] | z-score [13] | composite z-score [14] | z-score [15] | z-score [16] | z-score [17] | z-score [18] | z-score [19] | composite z-score [20]
CCOC(=O)[C@H](CC(C)C)NC(=O)CCC1CC(OC(=O)NCc2cccc3ccccc23)CC2(CCCC(COC(=O)NCCCN3CCCC3=O)O2)O1 (stereo not given in full) | 0.367 | 1.15 | -0.839 | -0.0471 | -1.31 | 0.106 | -0.636 (inactive) | -0.555 | -1.15 | 0.489 (inactive) | 0.281 | -0.761 (inactive) | 0.826 (inactive) | 0.0067 (inactive) | -0.47 (inactive) | 0.209 (inactive) | -0.134 (inactive) | 0.323 (inactive) | -0.241 | -0.104
COc1ccc(O[C@H]2C=C[C@@H](c3ccccc3)O[C@@H]2CON=C2[C@H]3CCn4c(=O)n(-c5ccccc5)c(=O)n4[C@H]3[C@H](O)[C@@H]3O[C@H]23)cc1 | 0.455 | -0.669 | -0.0924 | -2.98 | -1.37 | -0.0967 | 0.112 (inactive) | -0.921 | -0.429 | -1.55 (inactive) | -1.63 | 0.422 (inactive) | -2.53 (inactive) | -0.268 (inactive) | -0.0417 (inactive) | 0.0056 (inactive) | 0.694 (inactive) | 0.731 (inactive) | -1.92 | -0.403
CO[C@@H]1COC(=O)CC=C[C@H](C)[C@H](OC)COC(=O)[C@H](C)NC(=O)CC=C[C@H]1C | 0.296 | 0.256 | 0.64 | -0.0284 | 0.403 | 0.904 | -0.878 (inactive) | 0.403 | 0.273 | 0.932 (inactive) | 0.774 | -0.486 (inactive) | 0.978 (inactive) | -0.165 (inactive) | -0.638 (inactive) | -0.363 (inactive) | 0.853 (inactive) | -0.0907 (inactive) | 0.453 | 0.0264
CO[C@H](C1CCCCC1)[C@H](C)C=CCC(=O)OCCCc1ccccc1 | 0.19 | -0.518 | -0.0782 | -0.237 | 0.182 | 0.639 | -0.249 (inactive) | 0.773 | -0.199 | 0.301 (inactive) | 0.159 | 0.878 (inactive) | 0.227 (inactive) | 0.503 (inactive) | -0.315 (inactive) | 1.63 (inactive) | -0.778 (inactive) | -0.417 (inactive) | -0.0411 | -0.193
COC(=O)CC=C[C@@H](C)[C@@H](C=NOCC[C@@H]1C=C[C@H](OC(C)=O)[C@@H](COC(C)=O)O1)NS(=O)(=O)c1ccc(C)cc1 | 0.498 | 0.037 | -0.726 | 0.212 | -0.128 | -0.716 | -1.63 (inactive) | 0.533 | 0.0173 | -0.364 (inactive) | -0.564 | 0.705 (inactive) | -0.602 (inactive) | 0.33 (inactive) | 0.453 (inactive) | 0.193 (inactive) | 0.336 (inactive) | 0.402 (inactive) | -0.393 | 0.0374
CCOC(=O)[C@H](Cc1ccccc1)NC(=O)CCC1CC(OC(=O)NCc2cccc3ccccc23)CC2(CCCC(COC(=O)NCCC(C)C)O2)O1 (stereo not given in full) | 0.509 | -0.0617 | -0.166 | 0.389 | 0.302 | -0.433 | -0.133 (inactive) | -0.758 | -0.121 | 1.32 (inactive) | 1.15 | -1.07 (inactive) | 1.3 (inactive) | -0.619 (inactive) | 0.238 (inactive) | -0.886 (inactive) | -0.427 (inactive) | 0.319 (inactive) | 1.82 | 0.0867
C#CCCCON=C1[C@H]2CCn3c(=O)n(-c4ccccc4)c(=O)n3[C@H]2[C@H](O)[C@@H]2O[C@H]12 | -0.212 | 0.356 | 1.09 | 0.0128 | -0.352 | 0.85 | 0.182 (inactive) | 1.03 | -0.61 | -1.39 (inactive) | -0.775 | -1.34 (inactive) | -2.23 (inactive) | -1.16 (inactive) | 0.352 (inactive) | -1.93 (inactive) | -0.536 (inactive) | -0.231 (inactive) | -1.7 | -0.147
CC(C)=CCCC(C)=CCON=C1C[C@@H](O)[C@@H](O)[C@@H]2[C@@H]3C(=O)N(Cc4ccccc4)C(=O)[C@@H]3CC[C@@H]12 | 0.123 | -0.827 | -1.45 | 0.732 | 0.107 | 0.786 | 0.199 (inactive) | -0.11 | -0.689 | 0.708 (inactive) | 1.42 | -0.404 (inactive) | 0.772 (inactive) | 0.317 (inactive) | -0.143 (inactive) | 0.581 (inactive) | 0.593 (inactive) | 1.01 (inactive) | 0.97 | -0.121
CO[C@@H]1C=CCC(=O)N2CCC[C@H]2C(=O)OC[C@@H](C)C(=O)OC[C@H]1C | 0.623 | 0.244 | 1.17 | 0.138 | -0.267 | 0.848 | 0.00578 (inactive) | -0.257 | 0.269 | 0.585 (inactive) | 1.12 | -0.62 (inactive) | 0.866 (inactive) | 0.321 (inactive) | 0.659 (inactive) | -0.841 (inactive) | 0.947 (inactive) | 0.977 (inactive) | 0.218 | 0.104
